Assay outcomes as filed in PubChem BioAssay.
Shown are actives, neighbours in structure and some others; about 21% of the full set was active somewhere.
CHX counter: affects cycloheximide protein synthesis inhibition readout, counter-screen; cell reporter, cycloheximide protein synthesis inhibition counterscreen; max response, %; 300,000 compounds, 12% hits; in the data active = max response mostly above about 13%, no sharp cut-off; inactive = mostly below about 14%; note: read at 38.3 µM for the half of the compounds with a filed dose
Shiga toxin inh: inhibitors of Shiga toxin in Vero cells | Vero cells, Shiga toxin protein synthesis inhibition reporter | inhibition, % at 38.7 µM | 290,000 compounds, 9.2% hits; in the data active = inhibition mostly above about 28%, no sharp cut-off; inactive = mostly below about 43%
HCV inhibitor: HCV inhibition | Huh7.5.1 HCVcc-Cre infection, luciferase reporter, 44 h | Potency, µM (highest dose often 41.8 µM), usual class: inhibitors | 340,000 compounds, 3.4% hits
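Compounds are dispensed onto cells plated 4 h earlier at 1,000 per well, with HCVcc-Cre virus (about 0.5 moi) added next. Following 44 h of culture, luminescent signal is measured for 15 sec after 15 min with substrate at room temperature.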
Pf growth 96h: inhibits malaria parasite growth, 96 h; 320,000 compounds, 6.9% hits; Potency, µM (titrated, usually from 28.7 µM), hits mostly inhibitors; P. falciparum luciferase reporter growth, 96 h
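P. falciparum expressing integrated firefly luciferase, in erythrocytes at 2% hematocrit, 0.05% parasitemia, incubated with compounds 96 h at 37 C, 5% CO2. Growth inhibition read as loss of luminescence; two-generation exposure targets delayed-death apicoplast inhibitors.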
AMA1-RON2 inh: disrupts binding of P. falciparum AMA1 to RON2; Potency, µM (highest dose often 58.2 µM), most hits filed as inhibitors; AlphaScreen AMA1-biotinylated RON2 peptide binding; AID 720542; 360,000 compounds, 0.2% hits; note: nearly all actives have a fitted effect of over 45% in size
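AMA1 (3D7) with his tag at 25 nM final met compounds first, then biotinylated RON2 peptide at 25 nM; detection used donor plus acceptor beads, 10 µg/mL apiece, read by AlphaScreen after 30 min at room temperature.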
Pf growth 48h: inhibits P. falciparum growth in the first generation, 48 h; AID 504832; P. falciparum luciferase growth in erythrocytes, 48 h; 310,000 compounds, 5.9% hits; Potency, µM (series often up to 28.7 µM), actives largely listed as inhibitors
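Read-out is firefly luciferase luminescence from an integrated reporter in P. falciparum, so falling signal marks reduced parasite growth. Infected erythrocytes were at 2% hematocrit and 0.1% parasitemia (final) in Albumax-supplemented RPMI 1640.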
Of the large screens only hits and unclear results are named; the others gave an inactive call; ! = not confirmed by another sample. Unless noted, calls come from the whole dose curve; as a rule, active = well fitted curve in the direction sought with a large enough effect; inconclusive = small, poorly fitted or top-dose-only effect, or another doubt; inactive = no such curve, though single readings can be large; an effect the other way counts as inactive or inconclusive.

COc1nnc(-c2ccc(C)c(S(=O)(=O)NC(C)C)c2)c2ccccc12	Pf growth 96h 2.6µM (no result: Pf growth 48h)
COc1ccccc1C(=O)COC(=O)c1cccs1	none (no result: CHX counter, Shiga toxin inh, Pf growth 96h, Pf growth 48h)
Cc1ccc(-c2nc3cccnc3s2)cc1NC(=O)c1ccco1	none (no result: CHX counter, Shiga toxin inh, Pf growth 96h, Pf growth 48h)
O=C1c2ccccc2C(Nc2cccnc2)N1Cc1ccc2c(c1)OCO2 (centres undefined)	Pf growth 96h 1.47µM
COc1ccccc1C(=O)COC(=O)c1ccccc1O	CHX counter 31, Shiga toxin inh 95
COCc1cc(=O)n2[nH]c(-c3ccccc3)cc2n1	CHX counter 23 (no result: Pf growth 48h)
CCc1ccccc1NC(=O)C1CCCN(S(=O)(=O)c2ccc3c(c2)CC(C)N3C(C)=O)C1 (centres undefined)	HCV inhibitor inconclusive, Pf growth 96h 13µM, Pf growth 48h inconclusive
Cc1ccc(S(=O)(=O)NC(C)c2ccccc2)cc1[N+](=O)[O-] (centres undefined)	Pf growth 96h 12µM
C[C@@H]1CN([C@@H](C)CO)C(=O)CCCn2nncc2CO[C@H]1CN(C)C(=O)Nc1cccc(Oc2ccccn2)c1	none (no result: CHX counter, Shiga toxin inh, HCV inhibitor, Pf growth 96h, Pf growth 48h)
O=c1[nH]c(C2CCCN(S(=O)(=O)c3ccccc3)C2)nc2c1nnn2Cc1ccccc1Br (centres undefined)	Pf growth 96h inconclusive, Pf growth 48h inconclusive
CCN(CC)c1ccc(NC(=O)CN2C(=O)CC(C)(C)S(=O)(=O)c3ccccc32)c(C)c1	Pf growth 96h 8.3µM, Pf growth 48h inconclusive
O=C(Cn1cnc2ccccc21)c1ccccc1	Pf growth 96h inconclusive
O=C(CC1NCCc2ccccc21)Nc1ccc(Oc2ccccc2)cc1 (centres undefined)	HCV inhibitor 11µM, Pf growth 96h inconclusive
CCOc1ccc(CN(CC)C(=O)c2ccc3c(c2)[nH]c(=O)c(=O)n3CC)cc1OC	HCV inhibitor inconclusive
CCOc1ccccc1OCCn1nc2ccccc2n1	Pf growth 96h inconclusive
CC(C)Oc1ccc(C2CCC(=O)NC2=O)cc1 (centres undefined)	none
O=[N+]([O-])c1ccc(CN2CCCCCC2)cc1	Pf growth 96h inconclusive
COc1ccc(C2C(C#N)=C(N)Oc3c2sc2nc(C)cc(C)c32)cc1 (centres undefined)	HCV inhibitor inconclusive (no result: Pf growth 96h)
O=C(N/N=C\c1cccc(Cl)c1)c1ccc(Cn2cc(Br)c([N+](=O)[O-])n2)o1	Shiga toxin inh 24, HCV inhibitor inconclusive, Pf growth 96h inconclusive, Pf growth 48h inconclusive
COc1ccc(CCN2CC(O)=C(c3nc4ccccc4c(=O)[nH]3)C2=N)cc1OC	Pf growth 48h 13.1µM (no result: Pf growth 96h)
COCOCCn1cc(CN2CCS(=O)(=O)N(Cc3ccc(-c4ccc(OC)cc4)cc3)C(C(C)C)C2=O)nn1 (centres undefined)	none (no result: CHX counter, Shiga toxin inh, HCV inhibitor, Pf growth 96h, Pf growth 48h)
CCC(C)NC(=O)CN(C1CCCCC1)S(=O)(=O)c1ccc(F)cc1 (centres undefined)	none
COC(=O)C(C)Sc1nnc(Cc2cc(=O)[nH]c(=O)[nH]2)n1-c1ccc(OC)cc1 (centres undefined)	Pf growth 96h 0.828µM (no result: Pf growth 48h)
CCN1C(=O)[C@H]2[C@@H](c3ccc(C)cc3)N[C@]3(CCCN(Cc4ccco4)C3=O)[C@H]2C1=O	none (no result: CHX counter, Shiga toxin inh, HCV inhibitor, Pf growth 96h, Pf growth 48h)
N/C(=N\OC(=O)c1cc(Cl)ccc1Cl)c1ccccn1	CHX counter 25, Shiga toxin inh 64, HCV inhibitor 11µM, Pf growth 96h inconclusive
Nc1cc(=O)nc(SCC(=O)Nc2ccccc2)n1-c1ccccc1	Pf growth 96h 1.9µM
CCOC(=O)c1cccc(NC(=O)CSc2nnc(COc3ccccc3C)o2)c1	Pf growth 96h 7.38µM
CCN(CC)c1ccc(N=Nc2nn(C)c(C)c2[N+](=O)[O-])cc1	CHX counter 64.6, Shiga toxin inh 86.7, HCV inhibitor inconclusive, Pf growth 96h 3.7µM, Pf growth 48h inconclusive
COc1ccc2c(c1OC)C(=O)N(c1ccccc1)C2=O	CHX counter 39.4, Shiga toxin inh 47.2
COc1ccc2[nH]c(=O)c(CN(C(=O)c3cccnc3)c3ccccc3C)cc2c1	none
O=CN1CCN(C(=O)c2cc3cc(Cl)ccc3[nH]2)CC1	none (no result: Shiga toxin inh)
Cc1cccn2c(=O)c3cc(C(=O)NCc4ccccc4)c(=N)n(CCCN4CCOCC4)c3nc12	HCV inhibitor inconclusive (no result: CHX counter, Shiga toxin inh, Pf growth 96h, Pf growth 48h)
CCCCOc1ccc2c(c1)C(=O)c1cc(O)ccc1-2	CHX counter 29, Shiga toxin inh 93, HCV inhibitor inconclusive
Cc1ccc(-n2nnnc2-c2cnc(-c3cccnc3)nc2C(F)(F)F)cc1	HCV inhibitor 10µM, Pf growth 96h inconclusive (no result: Pf growth 48h)
C/C(=N\Nc1nc2ccccc2[nH]1)c1ccccn1	CHX counter 28.3, Shiga toxin inh 106.6, Pf growth 96h inconclusive, Pf growth 48h 2.94µM (no result: HCV inhibitor, AMA1-RON2 inh)
O=C(N/N=C/C=C/c1ccccc1)c1ccncc1	none
CCCn1c(SCC(=O)Nc2ccccc2N2CCCCC2)nc2c1c(=O)n(C)c(=O)n2C	HCV inhibitor 10µM!, Pf growth 48h inconclusive
O=C(N/N=C/c1cccc(OC(=O)c2cccc(Br)c2)c1)c1ccncc1	none
Cc1ccccc1NC(=O)c1ccc(Nc2c([N+](=O)[O-])cc([N+](=O)[O-])c3ccccc23)cc1	HCV inhibitor 14.1µM, Pf growth 96h inconclusive, AMA1-RON2 inh inconclusive, Pf growth 48h inconclusive
CN(C)c1ccc(/C=C/c2ccc3c4ccccc4ccc3[n+]2-c2ccccc2)cc1	HCV inhibitor 1µM, Pf growth 96h inconclusive, AMA1-RON2 inh 11.2µM, Pf growth 48h 8.28µM
NS(=O)(=O)c1cccc(NC(=O)c2cc3ccccc3o2)c1	CHX counter 25, Shiga toxin inh 56
COCCN(C)C(=O)CC1C(=O)NCCN1CC(c1ccccc1)c1ccccc1 (centres undefined)	Pf growth 96h inconclusive
FC(F)(F)c1nc(-c2ccncc2)ncc1-c1nnnn1-c1ccccc1	Pf growth 96h inconclusive, Pf growth 48h inconclusive
Cc1ccc(C2(c3ccc(C)cc3)CC2C(=O)Nc2ccc([N+](=O)[O-])cc2O)cc1 (centres undefined)	HCV inhibitor 3.5µM, Pf growth 96h 0.66µM, AMA1-RON2 inh inconclusive, Pf growth 48h 0.83µM
O=C(CSc1nnc(-c2ccc(F)cc2)c2ccccc12)Nc1ccccc1	CHX counter 22
COc1cccc(C(=O)N2CCCC(c3nc(-c4cccs4)no3)C2)c1 (centres undefined)	Pf growth 96h 9.3µM
CC(C)(C)n1ncc2c(=O)n(CC(=O)Nc3ccccc3)cnc21	none
COc1ccc(N(C)S(=O)(=O)c2cccc(C(=O)OC(C)C(=O)NC3CCCCC3C)c2)cc1 (centres undefined)	Pf growth 48h 12µM (no result: CHX counter, Shiga toxin inh)
COc1cc2c(cc1OC)/C(=C/C(=O)c1ccc(OC)c([N+](=O)[O-])c1)NCC2	CHX counter 11.5, HCV inhibitor inconclusive, Pf growth 96h inconclusive
COc1ccc(/C=N/NC(=O)c2cc(-c3ccccc3)nc3ccccc23)c(OC)c1	CHX counter 18
CCOC(=O)/C(=N\Nc1ccccc1)P(=O)(c1ccccc1)c1ccccc1	Pf growth 48h inconclusive
O=C(NCC(F)(F)F)[C@H]1O[C@@H](n2ccc(=O)[nH]c2=O)[C@H](O)[C@@H]1O	none (no result: CHX counter, Shiga toxin inh, HCV inhibitor, Pf growth 96h, Pf growth 48h)
Cc1ccc2nc(-c3ccccn3)cc(C(=O)Nc3ccc(S(=O)(=O)N4CCOCC4)cc3)c2c1	HCV inhibitor inconclusive, Pf growth 48h 13µM
COc1ccccc1NS(=O)(=O)c1cccc(C(=O)NCC(c2cccs2)N2CCOCC2)c1 (centres undefined)	Pf growth 96h inconclusive, Pf growth 48h inconclusive (no result: CHX counter, Shiga toxin inh)
CCN(CC)S(=O)(=O)c1ccc(C(=O)Nc2cccc(C)c2)cc1	HCV inhibitor inconclusive, Pf growth 48h inconclusive (no result: Pf growth 96h)
O=C(Cc1ccccc1)N/N=C/c1cc(Br)cs1	CHX counter 14, Pf growth 96h inconclusive
c1ccc(C2Oc3ccccc3C3CC(c4cccs4)=NN32)cc1 (centres undefined)	CHX counter 56, Shiga toxin inh 105
Cc1ccc(Nc2c(-c3ccc(C)o3)nc3ncccn23)cc1	CHX counter 21.3, Shiga toxin inh 54.2
